HSF-1 act: HSF-1 activators, primary screen, NIH3T3-HGL cells, MG132 stress, luminescence, single point; actives 1.7% (n = 300,000); activation, % at 9 µM; NIH3T3-HGL HSF-1 luciferase reporter, 8 h; 100% = twice DMSO control signal;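 active = mean replicate activation of at least 50% with a set share of replicates each reaching 50%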
HSP90 refold inh: HSP90 inhibitors, primary screen, cell lysate, luminescence; Rabbit reticulocyte lysate, luciferase refolding luminescence, 3 h; inhibition, % at 5.6 µM; actives 0.91% (n = 290,000); AID 1789, 2009;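 active = inhibition above the screen-wide mean plus 3 SD, computed separately per campaign, cut at about 16% in these data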;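 note: inhibitors lower the luminescence because luciferase stays unfolded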
MPTP block: mitochondrial permeability transition pore inhibitors, primary screen, biochemical, isolated mouse mitochondria, absorbance; Ca2+ swelling absorbance, 30 min; inhibition, % at 10 µM; actives 1.4% (n = 360,000);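 active = inhibition of 50% or more, scaled per plate between neutral and stimulator controls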
Platelet DG rel: inhibitors of platelet dense granule secretion, primary screen, cell-based, MLPCN, human platelets. actives 0.22% (n = 300,000). inhibition, %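 (compounds screened at 7.5 µM in platelet-rich plasma)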. human platelet-rich plasma, SFLLRN dense granule ATP release, luminescence;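 active = mean replicate score, as percent of positive control, at or above 50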
dFosB act-1: activators of delta FosB homodimer, primary screen, biochemical, fluorescence polarization, TAMRA-CDK5 oligo, single point. Protein FosB (Mus musculus), P13346. purified delta FosB; percent of positive-control signal above neutral wells. activation, % at 25 µM. actives 0.99% (n = 340,000). AID 493131, 2011;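 active = mean activation above about 17%, with every replicate also reaching it, limit read from the data, passing the limit was not always enough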
Target sequence (P13346 whole entry, looked up): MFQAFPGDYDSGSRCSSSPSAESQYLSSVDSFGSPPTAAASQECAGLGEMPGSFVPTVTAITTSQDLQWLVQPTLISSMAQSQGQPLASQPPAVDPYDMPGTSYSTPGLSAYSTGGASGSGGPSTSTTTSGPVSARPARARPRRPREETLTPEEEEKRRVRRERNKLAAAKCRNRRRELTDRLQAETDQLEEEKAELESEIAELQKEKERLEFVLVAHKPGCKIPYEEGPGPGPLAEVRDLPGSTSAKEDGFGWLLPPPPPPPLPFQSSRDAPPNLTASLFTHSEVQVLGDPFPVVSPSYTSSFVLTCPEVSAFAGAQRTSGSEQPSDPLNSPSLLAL
HSF1 inhib: HSF1 inhibitors in luciferase reporter cells, primary screen, cell-based, NIH3T3, luminescence. actives 0.77% (n = 300,000). AID 2098, 2009. activity change, negative = inhibition, % at 7.5 µM (by protocol). NIH3T3-HGL HSE-luciferase, MG132-induced, luminescence 8 h; stronger effect = lower value;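 active = more than half of replicate wells show activity change below -50%, luminescence cut by over half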;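 note: luciferase reports HSF-1 transcriptional activity via heat shock element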
dFosB act-2: activators of mouse delta FosB DNA binding, confirmation, biochemical, fluorescence polarization, TAMRA-CDK5 oligo, cherry-picked samples; activation, % at 24.9 µM; purified delta FosB; normalised: neutral wells 0, positive control 100; shares compounds with dFosB act-1; 2,400 tested, under 10 active; AID 588690, 2011;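 active = highest replicate activation at or above 34% and every replicate reaching that threshold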;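 note: higher polarization means more probe DNA bound by delta FosB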
Of the large screens only hits and unclear results are named; the others gave an inactive call (follow-up assays come after a bar, where shown). Sampled rows, rich in hits. Any-hit rate of the full collection: about 4.9%.

COC(=O)c1ccc(NC(=O)c2cccc(NC(=O)c3ccco3)c2)cc1	dFosB act-1 17 | dFosB act-2 inactive
O=C(Nc1ccc2oc(-c3ccncc3)nc2c1)c1ccc(F)cc1	dFosB act-1 36 | dFosB act-2 inactive
NNc1nc(Nc2ccccc2)nc(Nc2ccccc2)n1	dFosB act-1 46 | dFosB act-2 inactive
Cc1ccc(NC(=O)c2ncn(CCCNCC3CCCO3)n2)cc1C (configuration not stated)	none (no result: HSF-1 act, HSP90 refold inh, Platelet DG rel, HSF1 inhib)
CCOc1ccc(-n2cc(C(=O)Nc3cccc(OC)c3)c3cc(OC)c(OC)cc3c2=O)cc1	dFosB act-1 40.0 | dFosB act-2 inactive
CC(=O)Nc1sc(C)c(C)c1C(=O)OCC(=O)NCc1ccc(Cl)cc1	dFosB act-1 90 (no result: HSF-1 act, HSP90 refold inh, Platelet DG rel, HSF1 inhib) | dFosB act-2 inactive
COCCn1c(SCC(=O)c2c(N)n(C3CC3)c(=O)[nH]c2=O)nnc1-c1ccc(Cl)cc1	dFosB act-1 21 (no result: HSF-1 act, HSP90 refold inh, Platelet DG rel, HSF1 inhib) | dFosB act-2 inactive
O=C(N/N=C/c1ccc(-c2cccc(C(F)(F)F)c2)o1)c1ccccc1O	dFosB act-1 32 | dFosB act-2 inactive
O=C(COC(=O)c1ccc(S(=O)(=O)N2CCOCC2)cc1)Nc1ccccc1OC(F)F	none (no result: HSF-1 act, HSP90 refold inh, Platelet DG rel, HSF1 inhib)
Cn1nc(SCc2ccccc2)c(=O)[nH]c1=O	none (no result: HSF-1 act, HSP90 refold inh, Platelet DG rel, dFosB act-1, HSF1 inhib)
COc1ccc(C(=O)/C=C/c2ccc(C)cc2)c(OC(=O)c2ccc([N+](=O)[O-])cc2)c1	none (no result: Platelet DG rel)
CCC(=O)Nc1sc2c(c1C#N)CCC2	none
CCCCN=C1NN=C(c2ccc(C)c(C)c2)CS1	none
CC(=O)Nc1nc(-c2cc([N+](=O)[O-])cs2)cs1	dFosB act-1 29 (no result: HSF-1 act, HSF1 inhib) | dFosB act-2 inactive
COC(=O)c1ccc(C(=O)Nc2ccc3nc(-c4cccnc4)[nH]c3c2)cc1	dFosB act-1 47 | dFosB act-2 inactive
Cc1cc2cc(CN(CCN(C)C)C(=S)NCc3ccco3)c(=O)[nH]c2cc1C	none
N#C/C(=C\c1cccnc1)c1ccccn1	none
Cc1csc2nc(CNC(=O)CCC(=O)O)cn12	none
O=C(O)c1ccc(N/N=C/c2ccc(-c3ccc(Br)cc3)o2)cc1	none
Cc1ccc(CSCC(=O)N/N=C/c2ccc(OCC(=O)Nc3ccc(C)cc3)cc2)cc1	dFosB act-1 27 | dFosB act-2 inactive
COc1ccc(CCNCC(O)Cn2c3ccccc3c3ccccc32)cc1OC (configuration not stated)	dFosB act-1 21 | dFosB act-2 inactive
C/C(=N/NS(=O)(=O)c1ccc(Cl)cc1)c1ccc2c(c1)OCO2	none (no result: HSP90 refold inh)
O=C(Cn1cnc2c(nnn2Cc2ccc(F)cc2)c1=O)Nc1ccc2c(c1)OCCO2	dFosB act-1 27 | dFosB act-2 inactive
Cc1ccc(CSc2nnc(SCC(=O)N/N=C/c3c[nH]c4ccccc34)s2)cc1	dFosB act-1 81 | dFosB act-2 inactive
CC1=Nc2cccc3cccc(c23)N1	none
O=C1[C@H](Oc2ccccc2)[C@@H](c2ccccc2)N1c1ccncc1	dFosB act-1 18 (no result: HSF-1 act, HSP90 refold inh, Platelet DG rel, HSF1 inhib) | dFosB act-2 inactive
COC(=O)c1ccccc1NC(=O)COc1ccc(S(=O)(=O)NC(C)C)cc1	none
C/C(=N\Nc1nc2ccccc2[nH]1)c1ccc2c(c1)OCO2	dFosB act-1 27 | dFosB act-2 inactive
COc1cc(/C=N/NC(=O)c2cccnc2)ccc1OCC(=O)Nc1ccccc1Cl	dFosB act-1 116 | dFosB act-2 inactive
C#CCOCCOCCOCCNc1nc(N2CCN(C(=O)[C@H](CCCN=C(N)N)n3cc(C(N)[C@H](C)CC)nn3)CC2)nc(N2CCN(C(=O)[C@H](CCCN=C(N)N)n3cc(C(N)[C@@H](C)CC)nn3)CC2)n1 (some centres not stated)	dFosB act-1 22 (no result: HSF-1 act, HSP90 refold inh, Platelet DG rel, HSF1 inhib) | dFosB act-2 inactive
COc1ccc(CCNS(=O)(=O)c2ccc3c(c2)CCCC3)cc1OC	none (no result: HSF-1 act, HSP90 refold inh, Platelet DG rel, HSF1 inhib)
Cc1cc(Nc2ccc([N+](=O)[O-])cc2)c2ccccc2n1	none
CN(C)S(=O)(=O)c1cccc(NC(=O)COC(=O)CCSc2ccc(Cl)cc2)c1	none
COc1ccc(NC(=O)Cn2ncn3nc(-c4ccc(OC)cc4)cc3c2=O)cc1	dFosB act-1 63 | dFosB act-2 inactive
COC(=O)N/N=C/c1cccs1	none
COc1ccc(C(=O)NNC(=O)C(Cc2ccc(O)cc2)NC(=O)c2ccccc2NC(=O)c2ccc(OC)cc2)cc1 (configuration not stated)	dFosB act-1 60 | dFosB act-2 inactive
COc1cc(/C=N/NC(=O)c2cccnc2)ccc1OCC(=O)Nc1c(C)cc(C)cc1C	dFosB act-1 26 | dFosB act-2 inactive
Cc1csc2ncc(C(=O)NCc3ccco3)c(=O)n12	none
O=C(NNC1=Nc2ccccc2SC1)c1ccc(Cl)cc1	dFosB act-1 24 | dFosB act-2 inactive
CC[C@@H]1[C@H]2CCCC(=O)N3CC[C@@H](C[C@@H]1OC(=O)Nc1ccccc1)[C@@H]23	none
COc1ccc(N/C=C2\CCOC2=O)cc1	none
COc1ccc(-c2cnnn2-c2ccc(NC(=O)/C=C/c3ccc(OC)c(OC)c3)cc2)cc1	none
C/C(=N\NC(=O)CSc1nc2ccccc2o1)c1cccc(O)c1	dFosB act-1 25 | dFosB act-2 inactive
CCOC(=O)c1cnc2c(cnn2C)c1NCc1ccc(OC)cc1	dFosB act-1 29 | dFosB act-2 inactive
CCOc1ccc2nc(C)cc(Nc3ccc4c(c3)OCCO4)c2c1	dFosB act-1 43.5 | dFosB act-2 inactive
COc1cccc(/C=C2/Sc3ccc(C(=O)NCCCN4CCCC4)cc3NC2=O)c1	dFosB act-1 37 | dFosB act-2 inactive
O=[N+]([O-])c1ccc(N2CCNCC2)cc1Sc1nc2ccccc2[nH]1	none
O=C(/C=C/c1ccccc1)NC(=S)Nc1ccccc1C(=O)NC1CCCCC1	dFosB act-1 39 | dFosB act-2 inactive
CCOc1ccc(OCC(=O)OCC(=O)N2CCN(S(=O)(=O)c3ccc(C)cc3C)CC2)cc1	none (no result: HSF-1 act, HSP90 refold inh, Platelet DG rel, HSF1 inhib)
Cc1cc(C)c(C#N)c(SCC(=O)Nc2nnc(-c3ccccc3)s2)n1	dFosB act-1 39 | dFosB act-2 inactive
CCN(CC)CCNc1c(C)cc(CO)c(Cl)c1C	none (no result: HSF-1 act, HSP90 refold inh, Platelet DG rel, dFosB act-1, HSF1 inhib)
